This is part of a sample that, as a whole, favours compounds with a hit. Of some 83,000 tested, about 20% had one in any assay.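 Cells were grown in 96-well plates and exposed to the test compound at a single concentration for 48 hours; results are reported as percent growth, with values below 10 considered active.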 Unmarked numbers belong to inactive results. Activity calls are given as the source filed them.
Assays:
Experiment in all cases: NCI-60 one-dose screen, 48 h (100 = growth as untreated, 0 = no growth, -100 = all killed)
Settings in all cases: 10 µM unless noted
EKVX NSCLC = tested on: EKVX NSCLC
SN12C renal = tested on: SN12C renal
UO-31 renal = tested on: UO-31 renal
TK-10 renal = tested on: TK-10 renal
ACHN renal = tested on: ACHN renal
CAKI-1 renal = tested on: CAKI-1 renal
CCRF-CEM leukemia = tested on: CCRF-CEM leukemia
MOLT-4 leukemia = tested on: MOLT-4 leukemia
SR leukemia = tested on: SR leukemia

Compound	growth (EKVX NSCLC)	growth (SN12C renal)	growth (UO-31 renal)	growth (TK-10 renal)	growth (ACHN renal)	growth (CAKI-1 renal)	growth (CCRF-CEM leukemia)	growth (MOLT-4 leukemia)	growth (SR leukemia)
CCCCN1CCN(c2ccc3nc(-c4ccc5nc(-c6ccc(C(F)(F)F)cc6)[nH]c5c4)[nH]c3c2)CC1	-72.4% (active)	-80.9% (active)	-82.8% (active)	-71.3% (active)	-99.5% (active)	-77.1% (active)	-32.6% (active)	-61% (active)	-46.8% (active)
CCCN1CCN(c2ccc3nc(-c4ccc5nc(-c6cc(OC)ccc6OC)[nH]c5c4)[nH]c3c2)CC1	96.7%	99.2%	85.7%	118%	106%	106%	3.98% (active)	77%	-25.6% (active)
Cc1ccc2c(n1)C(=O)C(Oc1ccc(Br)cc1)=CC2=O	104%	93.5%	84.3%	103%	7.34% (active)	97.5%	62%	87.9%	92.1%
CCN1C(=O)N(c2ccccc2)C2Nn3c(s/c(=C4\C(=O)N(C(C)C)c5ccccc54)c3=O)=NC21 (stereo not given)	97.8%	102%	79.9%	122%	108%	86.9%	103%	107%	108%
CC1=NCC2NC(=O)NC(C)=C12 (stereo not given)	100%	99.2%	83.6%	95.9%	109%	92.8%	99.7%	107%	104%
Cc1cccc2c(=O)c3c(sc12)c(NCCCNCCO)nc1ccccc13	53.5%	44.6%	34.8%	49.5%	9.89% (active)	24.8%	15%	-34% (active)	-27.3% (active)
Cc1sc2ncn(CC(=O)Nc3ccc(S(N)(=O)=O)cc3)c(=O)c2c1C	95.8%	98.6%	73.1%	109%	103%	95.4%	105%	102%	117%
COC(=O)c1c2c(c(C)[n+]([O-])c1C)C(=O)C=C(NCc1ccc(F)c(F)c1)C2=O	-82.1% (active)	-93.7% (active)	-71.5% (active)	3.98% (active)	-78.2% (active)	-10.6% (active)	5.3% (active)	-26.5% (active)	10.5%
COc1ccccc1C1=C(Br)C(=O)c2nc(C)ccc2C1=O	99.5%	92.4%	77.2%	101%	19.9%	98.4%	92%	117%	105%
COc1ccc2c(c1)C=C1CSCC3=Cc4cc(OC)ccc4OC13O2	40.3%	28.2%	44.5%	60.7%	32.5%	37.1%	16.1%	14.3%	27%
COC(=O)c1c2c(c(C)[n+]([O-])c1C)C(=O)C=C(NCc1ccccc1)C2=O	-54.9% (active)	-89.1% (active)	-13.6% (active)	18.1%	-29.5% (active)	3.56% (active)	6.23% (active)	-36.2% (active)	4.44% (active)
S=C1NC2(c3ccccc3)CCC(=S)N2c2ccccc21 (stereo not given)	100%	96.8%	86.2%	124%	108%	78.7%	101%	97.5%	92.9%
COC(=O)c1c2c(c(C)[n+]([O-])c1C)C(=O)C(NCc1ccc(F)c(F)c1)=CC2=O	13%	1.1% (active)	58.8%	85.5%	22.1%	43%	21.5%	8.41% (active)	20.4%
COc1ccc(S(=O)(=O)N(Cc2ccc3c(n2)C=CC(C)(C)O3)C2CCC2)cc1OC	-22.5% (active)	6.9% (active)	-10.2% (active)	-8.7% (active)	13.4%	-28.2% (active)	-19% (active)	-14.3% (active)	-40% (active)
CCn1c(Cc2ccccc2Nc2c(Cl)cccc2Cl)nnc1SCC(=O)NN1C(=O)/C(=C/c2cccc(OC)c2OC)SC1=S	93.2%	95%	77.3%	108%	96.9%	94.1%	96.6%	95.8%	102%
COc1ccc2[nH]c(O)c(N=NC(=O)c3oc4ccccc4c3C)c2c1	37.3%	34.9%	-55.3% (active)	-64% (active)	-50.9% (active)	-51.7% (active)	57.1%	50.9%	43.5%
CN1C(=O)N(C)C2C1NN=c1s/c(=C\c3ccc(Cl)cc3Cl)c(=O)n12 (stereo not given)	50.1%	30.9%	47.3%	83.7%	29%	40.9%	15%	13.1%	4.89% (active)
CN1C(=O)N(C)C2Nn3c(s/c(=C\c4ccc(Cl)cc4Cl)c3=O)=NC21 (stereo not given)	65.1%	75.6%	62%	117%	56.6%	48.4%	49%	64.1%	35.9%
Clc1ccc(Oc2ccc(Nc3ncnc4onc(-c5ccccc5)c34)cc2)c(Cl)c1	103%	94%	67%	105%	105%	90.6%	98.1%	89.8%	80.6%
CCCCN1CCN(c2ccc3nc(-c4ccc5nc(-c6ccc(OC)c(OC)c6)[nH]c5c4)[nH]c3c2)CC1	38.8%	7.75% (active)	50.7%	14.9%	2.47% (active)	2.32% (active)	3.3% (active)	-14.3% (active)	-6.6% (active)
c1ccc2c(c1)oc1cc3sccc3nc12	101%	93%	66.6%	135%	99.5%	78%	100%	97.7%	96.5%
CCCCCCCCCCCCCCn1cc(C2=C(c3coc4ccc(OC)cc34)C(=O)NC2=O)c2ccccc21	90.9%	100%	83.5%	102%	102%	88.8%	101%	118%	111%
COc1ccc2occ(C3=C(c4c[nH]c5ccccc45)C(=O)NC3=O)c2c1	49.4%	38.4%	40.4%	81.5%	70.2%	36.6%	51.9%	30.2%	29.4%
COc1cc(/C=C2\Oc3cc(OCCCN4CCCC4)ccc3C2=O)cc(OC)c1	77.1%	78.8%	53.4%	101%	-45.4% (active)	58.6%	-24.4% (active)	-22.9% (active)	-49.3% (active)
CCCCN1CCN(c2ccc3nc(-c4ccc5nc(-c6ccc(OCC)cc6)[nH]c5c4)[nH]c3c2)CC1	92.9%	76.9%	100%	86.8%	63.9%	51.2%	20.5%	56.9%	-1.98% (active)
C=CCN1C(=O)/C(=c2\sc3n(c2=O)NC2C(N=3)N(CC)C(=O)N2CC)c2ccccc21 (stereo not given)	49.2%	56.7%	56%	101%	52.9%	42.3%	24.4%	36.4%	21.1%
Cc1c(-c2csc(-n3nc(C(F)(F)F)cc3C(F)(F)F)n2)no[n+]1[O-]	69.6%	95.7%	85.8%	118%	107%	87.6%	95.7%	87.3%	91.1%
Cc1nc2ccccc2c(/C=C/c2ccccc2)c1C(=O)/C=C/c1ccc(Cl)cc1	39.9%	19.7%	11.1%	21.9%	14.3%	12.6%	3.51% (active)	5.62% (active)	–
Cc1nc(Nc2cn[nH]c2C(=O)Nc2ccc(CN3CCN(C)CC3)cc2)c2ccsc2n1	106%	75.4%	59.6%	114%	92.8%	61.5%	40.5%	45.8%	5.46% (active)
